The AC50 is the midpoint of the concentration-response curve, whichever way the signal moves.

Calls of active or inactive are those of the source. The calls were made as follows: active = hit-call score of the fitted dose curve at least 0.9, where 1 is the maximum; inactive = score below 0.9.

This assay in a line: ATG_DR4_LXR_CIS: Attagene CIS-FACTORIAL HepG2 Assay for human Liver X Receptor (LXR), DR4 submotif (AID 2282929). The following applies: HepG2 Attagene DR4 cis-reporter, mRNA transcription; actives raise or lower the signal. How it is done:
ATG_CIS is a cell-based, multiplexed-readout assay that uses HepG2, a human liver cell line, with measurements taken at 24 hours after chemical dosing in a 24-well plate.ATG_DR4_LXR_CIS is one of 52 assay component(s) measured or calculated from the ATG_CIS assay. It is designed to make measurements of mRNA induction, a form of inducible reporter, as detected with fluorescence intensity signals by Reverse transcription polymerase chain reaction (RT-PCR) and Capillary electrophoresis technology.Data from the assay component ATG_DR4_LXR_CIS was analyzed into 1 assay endpoint. This assay endpoint, ATG_DR4_LXR_CIS, was analyzed with bidirectional fitting relative to DMSO as the negative control and baseline of activity. Using a type of inducible reporter, measures of mRNA for gain or loss-of-signal activity can be used to understand the reporter gene at the transcription factor-level as they relate to the gene NR1H2 and NR1H3. Furthermore, this assay endpoint can be referred to as a primary readout, because this assay has produced multiple assay endpoints where this one serves a reporter gene function. To generalize the intended target to other relatable targets, this assay endpoint is annotated to the nuclear receptor intended target family, where the subfamily is non-steroidal.
Human liver HepG2 cells are transiently transfected with multiple reporter transcription units (MRTUs) in 6-well plates using FuGene 6 reagent (Roche; 3 ml FuGene/1 mg DNA). The MRTU constructs are regulated by a cis-regulating element (promoter). […] A major difference between the CIS and TRANS system is that in CIS activities of endogenous TFs are measured, whereas the TRANS assay evaluates changes in activities of exogenous, chimeric NR-Gal4 proteins. […] At the end of 24 hour incubation, total RNA was isolated using TriZol reagent (Invitrogen). The isolated RNA is then reverse-transcribed using oligo(dT) primer and Mo-MLV reverse transcriptase (Invitrogen) with DNAse I (Ambion) treatment for 30 min. The one-tenth of the produced cDNA was amplified by PCR using Taq DNA polymerase (Invitrogen) and two reporter sequence-specific primers. The PCR products were fluorescently labeled by primer extension with 6-arboxyfluorescein (6-FAM) 5'-labeled reporter sequence-specific primer (2 min at 95 C, 20 s at 68 C and 10 min at 72 C) and these products were digested with 5U of HpaI (New England Biolabs) for 2h at 37 C. The fragments were purified using Qiaquick PCR columns (Qiagen), analyzed on an ABI 3130xL genetic analyzer (Applied Biosystems) with peak positions identified by using a set of X-rhodamine (ROX)-labeled MapMarker1000 molecular weight standards (BioVentures). The raw capillary electrophoresis data was processed using Attagraph software (Attagene).
In the case of `Cc1ccc(-c2ccccc2)cc1`, the compound was called inactive.
For `C=C1CC[C@H](O)C/C1=C/C=C1\CCC[C@]2(C)[C@@H]([C@H](C)/C=C/[C@H](C)C(C)C)CC[C@@H]12`, the call was inactive.
In the case of `CCCCCCCCCCCCCCN(CCO)CCO`, the AC50 was 13.8 µM (active).
On to `CN(C)c1cccc(O)c1`, for which the result was inactive.
For the compound `CCCCCCCCN1CCCC1=O`, the compound was classed as inactive.
With `O=C(O)CCCCCCCCC(=O)O`, the compound was called inactive.
For the compound `Cc1[nH]c(=O)c(C#N)cc1-c1ccncc1`, the AC50 is 26.6 µM (active).
`CCCCC1(COC(=O)CCC(=O)O)C(=O)N(c2ccccc2)N(c2ccccc2)C1=O`: the result was inactive.
Regarding `C[C@H]1C[C@@H](O)CC(C)(C)C1`, the result was inactive.
Take `CC(=O)O[C@@H]1CC2CCC1(C)C2(C)C` (stereo not given in full): the result was inactive.
In the case of `C=CCCCCCCCCCC`, the result was inactive.
With `Clc1cc(Cl)c(-c2c(Cl)c(Cl)cc(Cl)c2Cl)cc1Cl`, the AC50 is 21.8 µM (active).
As to `CCCCCC(C)=O`, the call was inactive.
Turning to `CC1=C(Br)C(=O)C(Br)=C/C1=C(/c1ccccc1S(=O)(=O)O)c1cc(Br)c(O)c(Br)c1C`, the outcome was inactive.
The same measure, in the same setting: the value for `CCN(CCC#N)c1ccc(N=Nc2ccc([N+](=O)[O-])cc2)cc1` was “inactive”.
For `CCC(=O)OCCOc1ccccc1`, the compound was called inactive.
The same measure, in the same setting: the value for `CCCCCCCC(=O)OCC(O)CO` (stereo not given) was “inactive”.
For the compound `CC(=O)C1(C)CC2=C(CCCC2(C)C)CC1C` (stereo not given), the AC50 is 179 µM (active).
In the case of `CCCCN(CCCC)C(=O)N(CCCC)CCCC`, the AC50 was 27.9 µM (active).
Turning to `CC(=O)NCCO`, the compound was called inactive.
As for `Cc1ncc[nH]1`, the compound was classed as inactive.
Regarding `CCCC[O][Al]([O]CCCC)[O]CCCC`, the result was inactive.
`CCC(=O)O[C@@H]1C[C@H]2CC[C@]1(C)C2(C)C`: the call was inactive.
Take `CCOC(=O)C1OC1c1ccccc1` (stereo not given): the AC50 is 37.6 µM (active).
Regarding `CCN(CCN)c1cccc(C)c1`, the result was inactive.
For `CCCCSCCCC`, the call was inactive.
Turning to `CC/C=C\CC/C=C/CO`, the outcome was inactive.
On to `CCC(C)c1cc([N+](=O)[O-])cc([N+](=O)[O-])c1OC(=O)OC(C)C` (stereo not given), for which the compound was classed as inactive.
On the same count and under the same terms, the value for `COC(=O)c1cccnc1` was “inactive”.
In the case of `COC(C)(C)CCO`, the compound was classed as inactive.
On the same count and under the same terms, the value for `C[Si]1(C)O[Si](C)(C)O[Si](C)(C)O1` was “inactive”; that for `CCCCCCCC/C=C\CCCCCCCC(=O)OCC` was “inactive”.
Take `CCOC(=O)CCc1ccccc1`: the call was inactive.
`[Cl][Au]([Cl])[Cl]`: the call was inactive.
For `C[Si](C)(C)O[Si](C)(C)C`, the call was inactive.
On the same count and under the same terms, the value for `COS(=O)(=O)O` was “inactive”.
Regarding `O=C1OC[C@H](Cc2cccc(O)c2)[C@H]1Cc1cccc(O)c1`, the AC50 was 13.9 µM (active).
For the compound `CCc1ncc(C)[nH]1`, the outcome was inactive.
As to `CCOC(=O)[C@@H](C)Oc1ccc(Oc2nc3ccc(Cl)cc3o2)cc1`, the AC50 is 152 µM (active).
With `OCCCCC(O)CO` (stereo not given), the call was inactive.
